Article PMC7862700, “An all-to-all approach to the identification of sequence-specific readers for epigenetic DNA modifications on cytosine”

Experiments:
Assay in all cases: DAPPL (digital affinity profiling via proximity ligation, sequencing); 10 mM Tris-HCl pH 7.5, 50 mM NaCl, 1 mM DTT, 4% glycerol, room temperature, 30 min; GST-TFs on glutathione beads, 16-mer random dsDNA library, 0.1% formaldehyde crosslink after washing; high values mean tight binding
[1] = target: T1, FEV (Homo sapiens, UniProt Q99581 1-238); settings: protein: recombinant; tags: N-terminal GST; dsDNA, one strand shown
T1 sequence: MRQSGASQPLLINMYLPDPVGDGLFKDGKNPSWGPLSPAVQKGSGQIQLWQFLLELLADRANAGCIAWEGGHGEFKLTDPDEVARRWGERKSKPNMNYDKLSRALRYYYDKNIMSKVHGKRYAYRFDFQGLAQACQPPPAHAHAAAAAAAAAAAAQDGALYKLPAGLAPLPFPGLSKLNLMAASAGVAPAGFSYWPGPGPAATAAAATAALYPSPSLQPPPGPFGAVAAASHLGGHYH
How it was run: (§1)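 Pools of DNA-barcoded human transcription factors, expressed in yeast as GST fusions on glutathione beads and combined with a tag-only sample, were incubated with 200 nmole of a 16-mer random double-stranded DNA library. Incubation took 30 min at room temperature in Tris/NaCl/DTT/glycerol buffer and was followed by washing, 0.1% formaldehyde crosslinking, proximity ligation (BsaI/T4 ligase, 1 h, 37 °C), PCR amplification and sequencing on an Illumina NextSeq500. Binding signal is the ratio of a hexamer's read frequency for a factor to its frequency for the tag-only sample.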

[2] = target: ETV5 (Homo sapiens, UniProt P41161 1-510); settings: protein: recombinant; tags: N-terminal GST; dsDNA, one strand shown
How it was run: as §1

[3] = target: HSF1 (Homo sapiens, UniProt Q00613 1-529); settings: protein: recombinant; tags: N-terminal GST; chain copies: 3; dsDNA, one strand shown
How it was run: as §1

[4] = target: T2, SPIC (Homo sapiens, UniProt Q8N5J4 1-248); settings: protein: recombinant; tags: N-terminal GST; dsDNA, one strand shown
T2 sequence: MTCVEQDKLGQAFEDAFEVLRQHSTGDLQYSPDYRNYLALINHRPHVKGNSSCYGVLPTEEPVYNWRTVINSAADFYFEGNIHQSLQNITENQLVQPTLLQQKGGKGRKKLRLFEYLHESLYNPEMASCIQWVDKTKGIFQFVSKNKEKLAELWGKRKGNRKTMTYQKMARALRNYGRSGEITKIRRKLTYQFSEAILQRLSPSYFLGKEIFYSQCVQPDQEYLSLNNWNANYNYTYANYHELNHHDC
How it was run: as §1

[5] = target: ELF4 (Homo sapiens, UniProt Q99607 1-663); settings: protein: recombinant; tags: N-terminal GST; dsDNA, one strand shown
How it was run: as §1

[6] = target: T3, ELK4 (Homo sapiens, UniProt P28324-2 1-405); settings: protein: recombinant; tags: N-terminal GST; dsDNA, one strand shown
T3 sequence: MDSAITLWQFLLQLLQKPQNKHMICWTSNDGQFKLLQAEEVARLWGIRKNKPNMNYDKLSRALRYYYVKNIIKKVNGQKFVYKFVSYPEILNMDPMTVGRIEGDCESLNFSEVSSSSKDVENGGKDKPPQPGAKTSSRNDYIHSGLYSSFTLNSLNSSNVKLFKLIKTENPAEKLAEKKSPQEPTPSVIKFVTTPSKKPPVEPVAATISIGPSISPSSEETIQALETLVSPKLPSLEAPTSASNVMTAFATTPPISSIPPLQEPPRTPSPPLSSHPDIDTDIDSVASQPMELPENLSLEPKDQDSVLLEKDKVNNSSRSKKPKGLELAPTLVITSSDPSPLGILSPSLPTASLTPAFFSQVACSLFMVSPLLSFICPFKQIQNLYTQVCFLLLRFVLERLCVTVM
How it was run: as §1

[7] = target: T4, ETV2 (Homo sapiens, UniProt O00321 1-342); settings: protein: recombinant; tags: N-terminal GST; dsDNA, one strand shown
T4 sequence: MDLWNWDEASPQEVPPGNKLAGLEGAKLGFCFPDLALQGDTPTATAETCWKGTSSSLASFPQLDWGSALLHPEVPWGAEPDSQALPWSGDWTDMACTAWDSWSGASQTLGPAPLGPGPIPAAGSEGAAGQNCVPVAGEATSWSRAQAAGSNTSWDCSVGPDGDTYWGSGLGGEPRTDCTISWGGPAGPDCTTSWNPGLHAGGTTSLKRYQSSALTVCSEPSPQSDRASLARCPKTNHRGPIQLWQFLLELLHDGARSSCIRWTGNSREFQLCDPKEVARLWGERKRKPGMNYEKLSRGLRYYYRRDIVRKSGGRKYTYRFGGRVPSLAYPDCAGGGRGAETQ
How it was run: as §1

[8] = target: T5, ELF3 (Homo sapiens, UniProt P78545 1-371); settings: protein: recombinant; tags: N-terminal GST; dsDNA, one strand shown
T5 sequence: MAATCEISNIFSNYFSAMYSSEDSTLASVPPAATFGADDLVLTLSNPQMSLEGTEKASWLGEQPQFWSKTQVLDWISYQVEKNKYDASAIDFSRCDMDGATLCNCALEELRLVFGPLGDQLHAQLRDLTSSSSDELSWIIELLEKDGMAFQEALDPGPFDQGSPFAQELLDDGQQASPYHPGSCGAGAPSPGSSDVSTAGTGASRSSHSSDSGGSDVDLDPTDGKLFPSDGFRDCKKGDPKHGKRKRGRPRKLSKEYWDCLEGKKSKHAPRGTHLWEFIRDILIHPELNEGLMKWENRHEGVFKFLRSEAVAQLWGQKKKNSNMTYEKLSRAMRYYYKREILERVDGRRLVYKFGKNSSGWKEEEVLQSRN
How it was run: as §1

[9] = target: CRX (Homo sapiens, UniProt O43186 1-299); settings: protein: recombinant; tags: N-terminal GST; dsDNA, one strand shown
How it was run: as §1

[10] = target: ETV1 (Homo sapiens, UniProt P50549 1-477); settings: protein: recombinant; tags: N-terminal GST; dsDNA, one strand shown
How it was run: as §1

ETV5, sequence (P41161 whole entry): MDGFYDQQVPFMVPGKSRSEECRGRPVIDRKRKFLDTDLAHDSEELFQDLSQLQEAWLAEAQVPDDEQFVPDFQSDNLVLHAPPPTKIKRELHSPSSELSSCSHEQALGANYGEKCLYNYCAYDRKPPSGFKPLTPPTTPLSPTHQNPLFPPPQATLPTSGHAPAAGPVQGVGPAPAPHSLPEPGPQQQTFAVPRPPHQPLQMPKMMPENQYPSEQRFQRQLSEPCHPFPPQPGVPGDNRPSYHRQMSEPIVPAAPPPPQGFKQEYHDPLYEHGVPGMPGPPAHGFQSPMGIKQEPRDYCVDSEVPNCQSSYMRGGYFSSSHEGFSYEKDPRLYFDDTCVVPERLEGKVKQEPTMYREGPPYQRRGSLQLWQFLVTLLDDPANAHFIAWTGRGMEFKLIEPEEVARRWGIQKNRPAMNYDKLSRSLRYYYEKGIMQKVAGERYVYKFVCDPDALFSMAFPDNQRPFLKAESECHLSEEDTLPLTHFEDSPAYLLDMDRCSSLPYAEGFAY
HSF1, sequence (Q00613 whole entry): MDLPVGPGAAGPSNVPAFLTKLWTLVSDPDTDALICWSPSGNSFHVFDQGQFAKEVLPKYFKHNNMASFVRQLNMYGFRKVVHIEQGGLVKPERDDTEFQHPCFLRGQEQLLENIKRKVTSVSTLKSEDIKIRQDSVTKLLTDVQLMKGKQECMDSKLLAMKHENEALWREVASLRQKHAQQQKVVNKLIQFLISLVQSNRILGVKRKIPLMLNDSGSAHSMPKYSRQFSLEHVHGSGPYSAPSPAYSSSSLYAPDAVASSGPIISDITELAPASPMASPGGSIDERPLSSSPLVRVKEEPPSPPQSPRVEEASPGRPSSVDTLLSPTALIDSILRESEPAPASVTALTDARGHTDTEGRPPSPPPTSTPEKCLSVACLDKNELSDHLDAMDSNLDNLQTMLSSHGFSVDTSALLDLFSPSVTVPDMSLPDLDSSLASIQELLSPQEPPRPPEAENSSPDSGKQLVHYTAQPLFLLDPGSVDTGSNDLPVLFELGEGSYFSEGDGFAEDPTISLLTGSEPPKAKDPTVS
CRX, sequence (O43186 whole entry): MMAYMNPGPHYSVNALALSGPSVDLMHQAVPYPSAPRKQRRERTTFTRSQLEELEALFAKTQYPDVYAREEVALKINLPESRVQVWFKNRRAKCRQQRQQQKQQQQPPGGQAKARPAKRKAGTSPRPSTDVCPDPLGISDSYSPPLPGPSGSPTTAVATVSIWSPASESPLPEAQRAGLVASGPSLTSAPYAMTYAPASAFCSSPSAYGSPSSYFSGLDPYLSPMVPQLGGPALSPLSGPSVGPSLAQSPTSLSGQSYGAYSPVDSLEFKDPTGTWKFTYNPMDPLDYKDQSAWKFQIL
ETV1, sequence (P50549 whole entry): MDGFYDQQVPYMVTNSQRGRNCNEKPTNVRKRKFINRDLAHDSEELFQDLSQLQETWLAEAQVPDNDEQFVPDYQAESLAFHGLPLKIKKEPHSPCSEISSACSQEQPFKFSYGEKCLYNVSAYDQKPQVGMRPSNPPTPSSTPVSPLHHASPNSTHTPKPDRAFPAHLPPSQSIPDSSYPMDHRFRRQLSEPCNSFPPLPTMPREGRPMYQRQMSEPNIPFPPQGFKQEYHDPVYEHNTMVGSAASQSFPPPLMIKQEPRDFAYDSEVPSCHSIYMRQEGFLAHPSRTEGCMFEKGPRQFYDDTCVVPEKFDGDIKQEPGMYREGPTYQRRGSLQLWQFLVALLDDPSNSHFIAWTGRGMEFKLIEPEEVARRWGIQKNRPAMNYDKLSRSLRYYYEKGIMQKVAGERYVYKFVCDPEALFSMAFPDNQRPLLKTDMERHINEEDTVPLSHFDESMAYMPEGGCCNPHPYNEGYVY
ELF4, sequence (Q99607 whole entry): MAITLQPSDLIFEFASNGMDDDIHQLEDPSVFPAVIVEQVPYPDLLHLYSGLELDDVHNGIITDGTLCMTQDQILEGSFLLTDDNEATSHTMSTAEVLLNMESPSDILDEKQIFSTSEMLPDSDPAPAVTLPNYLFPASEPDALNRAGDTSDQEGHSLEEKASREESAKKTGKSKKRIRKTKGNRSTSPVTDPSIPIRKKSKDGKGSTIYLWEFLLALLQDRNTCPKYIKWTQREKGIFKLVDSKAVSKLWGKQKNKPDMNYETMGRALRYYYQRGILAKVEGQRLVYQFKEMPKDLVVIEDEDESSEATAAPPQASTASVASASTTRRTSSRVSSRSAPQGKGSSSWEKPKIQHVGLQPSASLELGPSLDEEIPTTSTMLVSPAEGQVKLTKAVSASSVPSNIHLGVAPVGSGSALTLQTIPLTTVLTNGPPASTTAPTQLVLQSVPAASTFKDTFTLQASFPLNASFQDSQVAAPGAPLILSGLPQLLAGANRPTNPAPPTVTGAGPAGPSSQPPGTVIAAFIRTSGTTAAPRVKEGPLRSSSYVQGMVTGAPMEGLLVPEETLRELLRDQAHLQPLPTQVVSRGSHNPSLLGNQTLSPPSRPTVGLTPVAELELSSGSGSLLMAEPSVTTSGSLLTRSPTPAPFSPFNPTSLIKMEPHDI

Sequence	binding signal [1]	binding signal [2]	binding signal [3]	binding signal [4]	binding signal [5]	binding signal [6]	binding signal [7]	binding signal [8]	binding signal [9]	binding signal [10]
TAGTTT	1.09 fold enrichment (6-mer frequency, TF over GST control)	1.18 fold enrichment (6-mer frequency, TF over GST control)	1.27 fold enrichment (6-mer frequency, TF over GST control)	1.21 fold enrichment (6-mer frequency, TF over GST control)	1.21 fold enrichment (6-mer frequency, TF over GST control)	1.4 fold enrichment (6-mer frequency, TF over GST control)	1.17 fold enrichment (6-mer frequency, TF over GST control)	1.34 fold enrichment (6-mer frequency, TF over GST control)	1.3 fold enrichment (6-mer frequency, TF over GST control)	1.24 fold enrichment (6-mer frequency, TF over GST control)
AATGCT	1.2 fold enrichment (6-mer frequency, TF over GST control)	1.27 fold enrichment (6-mer frequency, TF over GST control)	1.29 fold enrichment (6-mer frequency, TF over GST control)	1.24 fold enrichment (6-mer frequency, TF over GST control)	1.25 fold enrichment (6-mer frequency, TF over GST control)	1.3 fold enrichment (6-mer frequency, TF over GST control)	1.3 fold enrichment (6-mer frequency, TF over GST control)	1.21 fold enrichment (6-mer frequency, TF over GST control)	1.26 fold enrichment (6-mer frequency, TF over GST control)	1.24 fold enrichment (6-mer frequency, TF over GST control)
AAGCCT	1.2 fold enrichment (6-mer frequency, TF over GST control)	1.21 fold enrichment (6-mer frequency, TF over GST control)	1.5 fold enrichment (6-mer frequency, TF over GST control)	1.26 fold enrichment (6-mer frequency, TF over GST control)	1.24 fold enrichment (6-mer frequency, TF over GST control)	1.14 fold enrichment (6-mer frequency, TF over GST control)	1.19 fold enrichment (6-mer frequency, TF over GST control)	1.18 fold enrichment (6-mer frequency, TF over GST control)	1.97 fold enrichment (6-mer frequency, TF over GST control)	1.18 fold enrichment (6-mer frequency, TF over GST control)
AATCAA	1.19 fold enrichment (6-mer frequency, TF over GST control)	1.14 fold enrichment (6-mer frequency, TF over GST control)	1.13 fold enrichment (6-mer frequency, TF over GST control)	1.11 fold enrichment (6-mer frequency, TF over GST control)	1.21 fold enrichment (6-mer frequency, TF over GST control)	1.18 fold enrichment (6-mer frequency, TF over GST control)	1.48 fold enrichment (6-mer frequency, TF over GST control)	1.24 fold enrichment (6-mer frequency, TF over GST control)	1.32 fold enrichment (6-mer frequency, TF over GST control)	1.19 fold enrichment (6-mer frequency, TF over GST control)
TTCATG	1.23 fold enrichment (6-mer frequency, TF over GST control)	1.27 fold enrichment (6-mer frequency, TF over GST control)	1.23 fold enrichment (6-mer frequency, TF over GST control)	1.35 fold enrichment (6-mer frequency, TF over GST control)	1.33 fold enrichment (6-mer frequency, TF over GST control)	1.32 fold enrichment (6-mer frequency, TF over GST control)	1.26 fold enrichment (6-mer frequency, TF over GST control)	1.27 fold enrichment (6-mer frequency, TF over GST control)	1.16 fold enrichment (6-mer frequency, TF over GST control)	1.29 fold enrichment (6-mer frequency, TF over GST control)
ATTTTA	1.25 fold enrichment (6-mer frequency, TF over GST control)	1.23 fold enrichment (6-mer frequency, TF over GST control)	1.45 fold enrichment (6-mer frequency, TF over GST control)	1.36 fold enrichment (6-mer frequency, TF over GST control)	1.32 fold enrichment (6-mer frequency, TF over GST control)	1.37 fold enrichment (6-mer frequency, TF over GST control)	1.29 fold enrichment (6-mer frequency, TF over GST control)	1.23 fold enrichment (6-mer frequency, TF over GST control)	1.83 fold enrichment (6-mer frequency, TF over GST control)	1.25 fold enrichment (6-mer frequency, TF over GST control)
ACTTCA	1.38 fold enrichment (6-mer frequency, TF over GST control)	1.42 fold enrichment (6-mer frequency, TF over GST control)	1.18 fold enrichment (6-mer frequency, TF over GST control)	1.55 fold enrichment (6-mer frequency, TF over GST control)	1.33 fold enrichment (6-mer frequency, TF over GST control)	1.56 fold enrichment (6-mer frequency, TF over GST control)	1.37 fold enrichment (6-mer frequency, TF over GST control)	1.44 fold enrichment (6-mer frequency, TF over GST control)	1.17 fold enrichment (6-mer frequency, TF over GST control)	1.48 fold enrichment (6-mer frequency, TF over GST control)
CGTTAA	1.18 fold enrichment (6-mer frequency, TF over GST control)	1.21 fold enrichment (6-mer frequency, TF over GST control)	1.31 fold enrichment (6-mer frequency, TF over GST control)	1.34 fold enrichment (6-mer frequency, TF over GST control)	1.12 fold enrichment (6-mer frequency, TF over GST control)	1.07 fold enrichment (6-mer frequency, TF over GST control)	1.36 fold enrichment (6-mer frequency, TF over GST control)	1.27 fold enrichment (6-mer frequency, TF over GST control)	1.7 fold enrichment (6-mer frequency, TF over GST control)	1.09 fold enrichment (6-mer frequency, TF over GST control)
